# Sampled rows, rich in hits. Any-hit rate of the full collection: about 1.2%.
# BJeLR lethal = MLPCN primary cell-based screen for lethality selective to Ras in HRASV12 cells; 300,000 tested, 0.17% active; inhibition, % (concentration not given with the values); BJeLR (HRASV12) viability, CellTiter-Glo ATP luminescence, 48 h; AID 1554, 2009; in the data active = inhibition above about 50%
# PrPC TRFRET = inhibitors of human cell surface prion protein PrPC, primary screen, cell-based, TR-FRET; Major prion protein (Homo sapiens), P04156; TR-FRET read-out; inhibition, % at 13.8 µM; 370,000 tested, 0.43% active; in the data active = inhibition above about 24%; also: 0% = median of the test wells and 100% = reference compound wells
# SARS 3CLpro inh = SARS-CoV 3CLpro protease inhibitors, primary screen, biochemical, quenched FRET | Replicase polyprotein 1ab (Severe acute respiratory syndrome coronavirus), P0C6X7 | recombinant SARS-CoV 3CLpro, quenched FRET peptide cleavage | inhibition, % at 6 µM | 290,000 tested, 0.14% active | AID 1706, 2009; in the data active = inhibition above about 12%
# PriA SSB inh = inhibitors of Klebsiella pneumoniae PriA binding to SSB C-terminal tail, primary screen, biochemical, AlphaScreen | AlphaScreen SSBct-PriA binding, biotinylated peptide | inhibition, % at 33 µM | 430,000 tested, 0.6% active; in the data active = inhibition mostly above about 37%, no sharp cut-off; inactive = mostly below about 20%;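 also: plate controls were negative control peptide for no effect and reference peptide for full effect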
# PrP 5UTR inh = inhibition of PrP 5' UTR reporter expression | cell-based PrP 5' UTR mRNA reporter, plate reader | 340,000 tested, 0.35% active | inhibition, % (test concentration not listed); in the data active = inhibition above about 52%; also: 0 = median of the neutral control wells
# Numbers without * were called inactive; x = no result shown; + = active, no number; ! = a repeat was not active.
SMILES,BJeLR lethal,PrPC TRFRET,SARS 3CLpro inh,PriA SSB inh,PrP 5UTR inh
O=C(CSCc1ccc(Br)cc1)N/N=C/c1ccc(Sc2cccc3cccnc23)o1,x,x,x,+,x
CSc1ccc(C(O)CNC(=O)Cc2c(F)cccc2Cl)cc1 (stereo not given),x,x,x,0,x
O=C1C(SCCO)=C(SCCO)C(=O)c2ccccc21,x,65*,x,101*,-3
O=S(=O)(c1cccnc1)N1CCC[C@H](Cc2nc(-c3ccccc3F)no2)C1,x,x,x,-4,x
COc1cc(OC)c2c(-c3ccccc3)cc(=O)oc2c1C(CCN1CCN(c2ccccc2)CC1)c1ccc(N(C)C)cc1 (stereo not given),8,-6,x,55*,0
CCOc1ccc(C=NN(C)c2ccccc2)cc1OC,x,x,x,39*,x
COc1ccc(CC(=O)Nc2nc3ccccc3[nH]2)cc1,4,1,-5,-8,-21
O=C(Nc1nc2ccc(F)cc2s1)C1=COCCO1,33,0,x,-1,7
COc1cccc(C=Nn2nnnc2N)c1O,x,x,x,-7,x
CCOC(=O)c1ccccc1NC(=O)CSc1ncc(S(=O)(=O)c2ccc(OC)c(Cl)c2)c(=O)[nH]1,x,x,x,-11,x
CCCN1CCCc2cc(CCNC(=O)C(=O)Nc3cc(Cl)ccc3C)ccc21,x,x,x,21,x
COC1=C(Nc2ccccc2OC)C(=O)c2ccccc2C1=O,5,8,3,68*,-23
O=C(NC(=S)/C(=C1\CCCCCN1)[N+](=O)[O-])c1ccccc1,x,x,x,6,59*
COc1ccc2sc(N(CCCN(C)C)C(=O)c3ccc(S(=O)(=O)N4CCCc5ccccc54)cc3)nc2c1,0,-16,x,36*!,-3
CCSc1nnc(NC(=O)CSc2nc(C)nc3c2c(=O)n(C)c(=O)n3C)s1,x,x,x,-4,x
COc1ccc(OC)c2c(C)cc(N3CCCN(C)CC3)nc12,-2,0,-2,44*,-28
COc1ccc(OC)c(-c2ncc(NC(=O)c3ccc(S(=O)(=O)N4CCCC[C@@H]4C)cc3)s2)c1,x,x,x,-13,x
C=CCc1cccc(/C=N\NC(=O)Cc2nc3ccccc3[nH]2)c1O,x,x,x,-1,x
COc1ccc(C(=O)Nc2ncccc2C)cc1S(=O)(=O)N1CCCc2ccccc21,-3,-4,x,-10,-12
Cc1cc(C)c2sc(N(CCN(C)C)C(=O)c3ccc4ccccc4c3)nc2c1,0,-4,-10,43*!,-18
CC(c1ccccc1)N1C(=O)NC(NC(=O)c2cccnc2)(C(F)(F)F)C1=O (stereo not given),11,0,2,48*,-6
N=C(N)Sc1cn(Cc2cccc(F)c2)c2ccccc12,x,x,x,45*,x
CC1CN(c2ccccc2)c2nc3c(c(=O)[nH]c(=O)n3C)n2C1 (stereo not given),1,3,-3,-18,-12
N#Cc1cccnc1OC1CCN(C(=O)COc2ccc(F)cc2)CC1,x,x,x,6,x
O=C(NC(=S)NNC(=O)c1cnccn1)c1ccc(F)cc1,10,-9,3,42*,-20
SMILES,BJeLR lethal,PrPC TRFRET,SARS 3CLpro inh,PriA SSB inh,PrP 5UTR inh
CCOc1c(C)cc(S(=O)(=O)Nc2ccc3c(c2)CC(=O)N3)cc1C,x,x,x,23,x
CCn1nc(C)cc1C(=O)Nc1ccc2sccc2c1,x,x,x,-13,x
O=Cc1ccccc1-n1cncn1,-5,-5,4,-11,80*
Cc1ccc(S(=O)(=O)NCc2ccc3[nH]c(C)cc3c2)cc1,8,13,-3,43*,-5
COc1ccc(NC(=O)NCCCn2nc(-c3ccc(Cl)cc3)ccc2=O)c(OC)c1,x,x,x,-7,x
CCN1C(=O)Cc2cc(NS(=O)(=O)c3cc(C)c(OC)c(C)c3)ccc21,x,x,x,18,x
COc1ccccc1-n1ccnc1SCC(=O)Nc1ccc2c(c1)OCCO2,x,x,x,5,x
Nc1ccccc1Nc1cccc(C(F)(F)F)c1,6,-12,6,43*,-25
COc1ccccc1C(=O)NC(=S)Nc1cccc2cc(O)ccc12,-6,-2,2,42*,-1
COC(=O)c1[nH]c2ccc(C)cc2c1NS(=O)(=O)c1ccc(OC)cc1OC,x,x,x,57*,x
CN(O)C=c1ccc2c(n1)C(=O)C=CC=2,x,x,x,95*,x
CC(C)CS(=O)(=O)C1CCN(C(=O)c2ccoc2)CC1,x,x,x,-7,x
N/C(=N\OC(=O)c1cccc2ccccc12)c1ccccn1,2,-1,-4,x,-61
O=C(CCN1CCc2ccccc21)c1ccc2c(c1)OCCO2,-9,-1,0,48*,-93
CCOc1ccccc1NC(=O)c1ccc2c(c1)C(=O)N(CC)C2=O,-4,-4,-5,100*,-10
O=C(CN1CCCCCC1)NN=Cc1ccc(Cl)c(Cl)c1,x,x,x,-4,x
O=C(c1ccno1)N1CC(c2nc(-c3ccco3)no2)C1,x,x,x,-1,x
O=C(c1ccccc1F)N1CCN(c2ccccn2)CC1,6,5,0,4,9
O=C(CCCSc1ccc(F)cc1)Nc1nc(-c2ccccn2)cs1,x,x,x,11,x
O=[N+]([O-])c1ccc(N=Nc2c(Cl)cc(O)cc2Cl)cc1,102*,-25,2,38,x
O=C(NNc1ccc(C(F)(F)F)cc1[N+](=O)[O-])c1ccc(NS(=O)(=O)c2ccc(F)cc2)cc1,6,-16,9,60*,-10
COc1cc(CNCCc2c[nH]c3ccccc23)ccc1OCc1ccccc1F,-2,-5,0,38*,-14
CCCN(CCC)S(=O)(=O)c1ccc(C(=O)O)cc1,1,2,-6,-5,-16
O=C(Nc1nc(-c2cc(Cl)sc2Cl)cs1)c1cccs1,7,-2,-4,-15,-46
CC(NC(=O)CN1CCN(c2ncccn2)CC1)c1ccc(F)cc1 (stereo not given),0,1,1,-18,-10
SMILES,BJeLR lethal,PrPC TRFRET,SARS 3CLpro inh,PriA SSB inh,PrP 5UTR inh
C=CCn1cc(C=NNc2nc3ccccc3[nH]2)c2ccccc21,x,x,x,61*,x
Clc1ccc(CSc2nnc(-c3ccccn3)n2Cc2ccco2)c(Cl)c1,1,-1,-3,49*,-14
CCOC(=O)c1cnc2cc(C(F)(F)F)ccc2c1N1CCC(C(=O)OC)CC1,x,x,x,-3,x
O=C(NCc1cccnc1)c1c(O)nc2ccccn2c1=O,x,x,x,-9,x
CCCCNc1c(-c2cccc(-c3ccc(OC)cc3)c2)nc2cc(C)ccn12,x,18,x,53*,-10
COc1cc(OC)c2c(C)cc(=O)oc2c1C(CCN1CCOCC1)c1ccc(N(C)C)cc1 (stereo not given),-8,3,x,45*,-13
O=C(NCc1nn(C2CCCC2)c(=O)c2ccccc12)c1ccccc1Br,x,x,x,-7,x
CN1C(=O)NC2(CCN(CC(=O)N3CCCc4ccccc43)CC2)C1=O,x,x,x,-3,x
CN1CCCc2cc(C(CNC(=O)Nc3ccccc3)N3CCCC3)ccc21 (stereo not given),x,x,x,26,x
Oc1ccccc1N=Cc1c(O)ccc2ccccc12,5,-2,2,3,-10
Cc1cc(NC(=O)C(=O)N2CCCCCC2)n(-c2nc(C)c(C)c(=O)[nH]2)n1,x,x,x,1,x
Cc1ccc(-c2noc(-c3ccc(=O)n(CC(=O)NC[C@H]4CCCO4)c3)n2)cc1,x,x,x,5,x

# Screens: PubChem, several laboratories
